PubChem BioAssay AID1159580 (chemical genetic matrix, 2015)
Where “and” joins values, the source holds several entries; their conditions need not be identical. Identical values can stand only once. Hit rate of the full screen: of about 5,500 compounds, about 2,000 (36%) were called active. Another 18% or so got no clear call; they are omitted. No stated cut-off is given here; in the data, active means normalized growth mostly below about 0.91 (no sharp cut-off); inconclusive means no clear call, values can overlap the other calls; inactive means mostly above about 0.92. The list shows a part of the results.

Experiment: chemical genetic growth profiling, strain panel (AID 1159580);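 further: tested at 20 µM; growth read once vehicle control cultures reached saturation at 30 °C; 1 = growth at the plate median or of vehicle wells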
Settings: S. cerevisiae deletion strains, growth OD

Measured: normalized growth

COc1c(O)cc(O)cc1O
inactive: locus YAL021C, strain ccr4, stronger effect = lower value 1.01 | locus YAL026C, strain drs2, stronger effect = lower value 1.02 | locus YAL030W, strain snc1, stronger effect = lower value 0.999 | locus YBL061C, strain skt5, stronger effect = lower value 0.996 | locus YBR009C, strain hhf1, stronger effect = lower value 1.02 | locus YBR021W, strain FUR4, stronger effect = lower value 0.985 | locus YBR023C, strain chs3, stronger effect = lower value 1.01 | locus YBR171W, strain sec66, stronger effect = lower value 0.994 | locus YBR229C, strain ROT2, stronger effect = lower value 1 | locus YBR231C, strain swc5, stronger effect = lower value 1.01 | locus YBR279W, strain paf1, stronger effect = lower value 1 | locus YCL011C, strain gbp2, stronger effect = lower value 1.01 | locus YCL016C, strain dcc1, stronger effect = lower value 1.01 | locus YCL029C, strain bik1, stronger effect = lower value 1.02 | locus YCL061C, strain MRC1, stronger effect = lower value 1 | locus YCL069W, strain vba3, stronger effect = lower value 1 | locus YCR088W, strain abp1, stronger effect = lower value 0.992 | locus YDL005C, strain med2, stronger effect = lower value 0.983 | locus YDL035C, strain GPR1, stronger effect = lower value 1.07 | locus YDL040C, strain nat1, stronger effect = lower value 0.981 | locus YDL074C, strain BRE1, stronger effect = lower value 1.06 | locus YDL101C, strain DUN1, stronger effect = lower value 0.992 | locus YDL185W, strain tfp1, stronger effect = lower value 0.978 | locus YDL192W, strain arf1, stronger effect = lower value 1 | locus YDR001C, strain nth1, stronger effect = lower value 1 | locus YDR069C, strain doa4, stronger effect = lower value 1 | locus YDR101C, strain arx1, stronger effect = lower value 1.04 | locus YDR137W, strain rgp1, stronger effect = lower value 1.04 | locus YDR159W, strain sac3, stronger effect = lower value 0.976 | locus YDR162C, strain NBP2, stronger effect = lower value 1.06 | locus YDR195W, strain ref2 0.951 | locus YDR297W, strain sur2, stronger effect = lower value 0.998 | locus YDR318W, strain mcm21, stronger effect = lower value 1 | locus YDR334W, strain swr1, stronger effect = lower value 0.994 | locus YDR335W, strain msn5, stronger effect = lower value 1 | locus YDR388W, stronger effect = lower value 0.997 | locus YDR392W, strain spt3, stronger effect = lower value 1.01 | locus YDR502C, strain sam2, stronger effect = lower value 0.998 | locus YEL003W, strain gim4, stronger effect = lower value 1.02 | locus YEL037C, strain rad23, stronger effect = lower value 1 | locus YEL061C, strain CIN8 (second series), stronger effect = lower value 1.01 | locus YEL061C, strain CIN8, stronger effect = lower value 1.01 | locus YER015W, strain faa2, stronger effect = lower value 1 | locus YER016W, strain bim1, stronger effect = lower value 0.996 | locus YER110C, stronger effect = lower value 0.991 | locus YER111C, strain swi4, stronger effect = lower value 0.989 | locus YER155C, strain BEM2 (second series), stronger effect = lower value 1.02 | locus YER155C, strain BEM2, stronger effect = lower value 0.989 | locus YER167W, strain BCK2, stronger effect = lower value 1 | locus YFR010W, strain ubp6, stronger effect = lower value 0.999 | locus YGL078C, strain dbp3, stronger effect = lower value 0.969 | locus YGL086W, strain mad1, stronger effect = lower value 1.01 | locus YGL167C, strain pmr1, stronger effect = lower value 0.998 | locus YGL173C, strain kem1, stronger effect = lower value 0.999 | locus YGL227W, strain vid30, stronger effect = lower value 0.988 | locus YGL240W, strain doc1, stronger effect = lower value 0.992 | locus YGL248W, strain PDE1, stronger effect = lower value 0.996 | locus YGL253W, strain hxk2, stronger effect = lower value 1.01 | locus YGR078C, strain PAC10, stronger effect = lower value 1.02 | locus YGR135W, strain pre9, stronger effect = lower value 0.972 | locus YGR252W, strain gcn5, stronger effect = lower value 0.997 | locus YHR013C, strain ard1, stronger effect = lower value 1.01 | locus YHR027C, strain rpn1, stronger effect = lower value 0.988 | locus YHR030C, strain SLT2, stronger effect = lower value 1.01 and 1.05 | locus YHR079C, strain IRE1 (second series), stronger effect = lower value 0.997 | locus YHR079C, strain IRE1, stronger effect = lower value 1.02 | locus YHR094C, strain hxt1, stronger effect = lower value 1 | locus YHR129C, strain ARP1, stronger effect = lower value 0.998 | locus YHR142W, strain chs7, stronger effect = lower value 1.03 | locus YHR200W, strain rpn10, stronger effect = lower value 0.984 | locus YIL066C, strain RNR3, stronger effect = lower value 1 | locus YIL073C, strain SPO22, stronger effect = lower value 1.05 | locus YIL125W, strain kgd1, stronger effect = lower value 1 | locus YIR030C, strain dcg1, stronger effect = lower value 1.01 | locus YJL092W, strain hpr5, stronger effect = lower value 0.995 | locus YJL095W, strain BCK1 (second series), stronger effect = lower value 1 | locus YJL095W, strain BCK1, stronger effect = lower value 0.998 and 1.05 | locus YJL115W, strain asf1, stronger effect = lower value 0.992 | locus YJL129C, strain trk1, stronger effect = lower value 0.989 | locus YJL134W, strain LCB3, stronger effect = lower value 0.997 | locus YJL154C, strain vps35, stronger effect = lower value 0.995 | locus YJL164C, strain tpk1, stronger effect = lower value 1.01 | locus YJL166W, strain qcr8, stronger effect = lower value 1.05 | locus YJL168C, strain set2, stronger effect = lower value 1 | locus YJL187C, strain SWE1 (second series), stronger effect = lower value 0.997 | locus YJL187C, strain SWE1, stronger effect = lower value 1 | locus YJR043C, strain POL32, stronger effect = lower value 1.07
